Assay results: the supplement of paper PMC3334620
Over roughly 33,000 sequences, “E-score (-0.5 to 0.5)” has its median near -0.054; the highest 2% begin near 0.35. The entries come from a sample that favours the highest values as a whole.

Each sequence was assayed against T1, Stb5 (UniProt P38699) (assay: PBM E-score (8-mer binding enrichment) (E-score (-0.5 to 0.5)); higher = stronger / more preferred TF binding). Details: protein concentration: 200 nM; construct: GST-full length.
T1 sequence: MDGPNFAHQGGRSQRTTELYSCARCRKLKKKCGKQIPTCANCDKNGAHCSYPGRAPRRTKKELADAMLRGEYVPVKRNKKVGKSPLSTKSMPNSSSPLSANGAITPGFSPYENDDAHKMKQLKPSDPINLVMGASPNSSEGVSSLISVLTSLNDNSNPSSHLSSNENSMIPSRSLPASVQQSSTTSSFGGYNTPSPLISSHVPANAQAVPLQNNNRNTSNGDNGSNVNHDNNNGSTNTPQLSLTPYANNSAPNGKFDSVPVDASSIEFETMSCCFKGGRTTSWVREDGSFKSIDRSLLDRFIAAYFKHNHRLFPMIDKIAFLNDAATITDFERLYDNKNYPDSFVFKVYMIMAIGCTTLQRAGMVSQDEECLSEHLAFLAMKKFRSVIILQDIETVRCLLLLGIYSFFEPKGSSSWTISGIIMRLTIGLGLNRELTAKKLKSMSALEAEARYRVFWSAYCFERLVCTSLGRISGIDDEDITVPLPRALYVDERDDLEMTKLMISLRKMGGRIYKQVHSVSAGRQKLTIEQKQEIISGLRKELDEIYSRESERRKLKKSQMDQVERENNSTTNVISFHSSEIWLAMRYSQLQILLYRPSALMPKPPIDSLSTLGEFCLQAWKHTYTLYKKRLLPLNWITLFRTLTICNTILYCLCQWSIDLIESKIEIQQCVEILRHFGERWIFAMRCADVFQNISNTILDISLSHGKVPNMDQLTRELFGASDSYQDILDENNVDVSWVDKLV
Procedure: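 Universal 'all 10-mer' protein binding microarrays (Agilent AMADID 015681) probed with GST-tagged S. cerevisiae TFs (full-length or DBD) made by in vitro transcription/translation (PURExpress), about 100-200 nM. Bound TF was detected with fluorescent anti-GST. Each ungapped 8-mer (which stands for itself and its reverse complement) is scored by the PBM enrichment score (E-score), a modified Wilcoxon-Mann-Whitney statistic from -0.5 to +0.5, computed with the Universal PBM Analysis Suite. Scale: above 0.35 generally sequence-specific binding.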

Sequence	PBM E-score
ACCGGTAC	0.397
GGCGGAAC	0.25
AGGTGGTA	0.165
CTAATCAC	0.189
CATAAAGC	-0.0703
CCCCCGCC	0.313
GGTGTTAC	0.4
AGGGCCGA	0.354
AGCTCTCC	-0.325
GCCCAAAC	-0.0152
AATCGCCC	-0.00317
GTCGGCAA	0.276
GCACGTGA	-0.337
CCCCGTGA	0.146
ATTATACC	0.362
CCGATAGA	0.249
CGCCTCGA	0.0565
CTTCGAGC	-0.0166
CGGACCGC	0.298
AAGCCGTC	0.243
ACCGCTCC	0.323
AAAGTACG	0.00248
AGAGTTTA	-0.0332
AAACTCAC	-0.172
CAGCCGCG	0.0138

Sequence	PBM E-score
GATAACGA	-0.102
GGGTACTA	-0.0611
CGTTGTCC	-0.0582
AGATTCAA	-0.16
CTGACCAA	-0.176
AAAGCCGC	0.365
CACCGTAC	0.213
AGTCCGAT	0.414
ACCGTGGC	0.0612
AACCCCCG	0.401
TGCCCCAA	-0.123
CTTGGCAC	-0.106
CGGTCGGC	0.352
GCCGACAC	0.239
CGGGTGTA	0.37
GTGAAGCA	-0.165
GCACCGGA	0.338
GTCTTCCA	-0.125
CGGCACCA	0.394
AAACCGCT	0.0494
GACGGCGC	0.199
GTCGGCAC	0.374
GACCGCAA	0.248
GCCTCACA	-0.212
ACGACGCG	-0.0646

Sequence	PBM E-score
AAGCCCGA	0.43
CAATGCCG	0.334
CAAGATGG	-0.13
CCCGTCGC	0.25
ACTCCGAT	0.344
CCGTCCGC	0.292
ATCGCCGG	0.368
CAACCCCC	0.14
ACCGCTGC	0.364
CCGTCTCC	0.22
CAAGAGAC	-0.146
CCGCTACA	0.262
CGTTAACC	0.0895
ATGAACCA	-0.252
GGCCGCCA	0.141
GGCCCGAA	0.149
CCACCGAC	0.346
TGTCGGAA	0.26
AAAGCGGA	0.352
CGGACACG	0.232
GACGCCGA	0.342
ATCCGCCA	0.18
TCCGGACA	0.259
ATCCCGGG	0.299
CGGCGACG	0.194

Sequence	PBM E-score
CACCGGTG	0.408
ACACGGCC	0.116
AGGTATCC	-0.211
CAGCTGGG	-0.0897
ATAGTCAC	-0.0899
AACCCCGA	0.473
TCTGGGCA	0.115
GACGGTGA	0.325
CCGATGCG	0.339
GAACCGCC	0.187
GCCCGCTA	0.233
CGGAAGTC	0.204
GGCACTGA	0.00323
AGTCCGCG	0.339
CAGCGGAG	0.352
ACTAGCCC	0.15
GGGATTTA	0.351
ACGGGGAG	0.202
CCCACCGA	0.118
CGGAGACA	0.398
ATTCCTTC	-0.0881
CCCCGGGG	0.393
TACCGCAA	0.225
GCTATTGA	0.168
AGACGGAC	0.331

Sequence	PBM E-score
ATGCGACC	0.0704
ATAACGCG	0.0524
CAAAAGAG	-0.072
GACACCAA	-0.124
ATTCCGTC	0.141
GCCCCCGC	0.256
ACCGGACG	0.329
AATCCCCC	0.127
CATTTCTA	0.0892
AAAGATCG	-0.0774
CAACCCCA	-0.221
GATAGGTA	-0.0734
AATCGCGT	-0.00793
AGGGTGTC	-0.106
ATGCCCGC	0.366
AAAGTCCT	0.108
AAGCCCCG	0.431
GTGTCGGA	0.357
TCGAATCA	-0.163
ACACCGAA	0.386
GATGCCGA	0.332
AAGTCCGC	0.46
CAAGTCCC	0.00375
ACGGTGCC	0.372
CAAAGTGG	-0.254

Sequence	PBM E-score
AGATGCGA	0.0797
GAATCTCA	-0.131
ATAACGCC	0.359
GGTTTGGA	0.0254
AGGGCCGG	0.271
ATAACCCA	-0.157
CCCCCGTC	0.233
CCGACGGC	0.372
TAGCCCGA	0.171
CTTTAGCA	0.133
CTCGCCGC	0.0978
AAGACCAT	-0.18
AGCCGCTA	0.173
TTCTCAAA	-0.128
AAGCGGCA	0.344
GCACCGGC	0.353
AGGGGGAC	-0.248
CGAAATTA	-0.0454
CAGGCCCG	0.109
AAATCCGG	0.376
ACGGCAAA	0.235
CACCACAA	-0.0283
CTCCTGTC	-0.26
AACTCCGA	0.463
TAAATCGA	-0.267

Sequence	PBM E-score
ACGACGGA	0.227
ATAAATCC	0.382
CCGGCACC	0.278
GGTGTTTA	0.425
GATCGGGC	0.301
GCCCAAGA	-0.114
CGAGTGTC	-0.0644
CGTCATGA	-0.0111
AGGAGCAC	-0.252
CACCGGAC	0.413
GAGTTCGC	0.0473
CTGCTGGC	-0.124
CGACCAGC	0.128
ACCTTTAG	0.0714
ACTCCGAG	0.202
CACCGATG	0.357
ACCGGCGT	0.365
GACGGTGC	0.392
AGCGGTTC	0.0808
GCCATTAA	-0.0877
CAAGTCCA	-0.171
AACGGGTA	0.102
AGTCCGTC	0.389
AACTTCAC	-0.293
GCCGGAAA	0.187

Sequence	PBM E-score
TACGCCGA	0.299
GAGCGGTA	0.316
CGTCGGTA	0.357
AAAGCGGG	0.297
CGTGATAA	0.0332
AGACGGTC	0.142
AGCCCCGC	0.421
AACGAGGC	-0.168
CGCGGCGC	0.318
GGCCGGCA	0.289
ATTACCTG	-0.0469
GCCGCGGC	0.331
ACACAGAG	-0.0564
AGCCCGCC	0.359
AACGAGGG	-0.19
CAATTCGC	0.0656
CCCATGAA	-0.0849
GAACCGGC	0.213
CGATAACC	0.16
CCTCGGTA	0.223
AAAACACC	0.353
CGGCCCGC	0.188
AAAGCCCC	0.246
ATCAACGA	0.0713
AAAGGACT	-0.0879

Sequence	PBM E-score
AAGCGGAT	0.297
ACCCCCGG	0.336
AAACGAAG	-0.0773
GACCGCTA	0.359
AAGGCGCT	0.109
CACCGTCA	0.333
GGCGGGGA	0.366
GGGCCCTA	-0.0134
TCCGTGAA	0.171
CTAAGTCC	0.245
TACACCTA	-0.109
CGGATTAA	0.231
AGCGGGGA	0.375
CTGCCCGC	0.06
CAACCCGC	0.169
AGTCCGGA	0.39
AGCGGTGC	0.396
AGACCGGC	0.313
ACGGGGTG	0.286
CACCCCGG	0.277
ACCCTAGG	-0.165
CGCTAAGC	0.0898
